Measurements from PubChem BioAssay AID504340 (NMMLSC, 2011).
“And” between values parts separate entries of the source, which are not always exact repeats. Equal entries are not always repeated. The source made the active and inactive calls.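 How the source made its calls: active means GFP response above 150% of the DMSO control; inconclusive means Under 70 cell events counted for a yeast strain; inactive means the rest.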

Experiment: yeast TOR pathway CIT2-GFP reporter retest – flow cytometry, third cherry pick, single plex, confirmation (AID 504340);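 further: median GFP fluorescence over all cells with no mother versus daughter split; sample signal as a ratio to the plate DMSO mean so 100% equals DMSO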
Settings: S. cerevisiae CIT2-GFP strain, 3 h, at 10 µM, active compounds read high

GFP response vs DMSO, active:
CNc1nc(N)c([N+](=O)[O-])c(Nc2ccccc2OC)n1 168%
Cc1ccc(NN2C(=O)C=C(c3ccccc3)C2=O)cc1 151%
CNc1nc(N)c([N+](=O)[O-])c(Nc2cccc(Cl)c2)n1 480%

GFP response vs DMSO, inactive:
Nc1ccc(O)c2c1C(=O)c1ccccc1C2=O 107%
CC(=O)CC(=O)Nc1ccc(C(N)=O)cc1 106%
CCc1c(C)nc2c(OC)cccc2c1Cl 97.7%
COCCCNc1nc(N)c([N+](=O)[O-])c(Nc2ccccc2OC)n1 107%
COc1ccc(-c2cc(C(F)(F)F)nc(S(C)(=O)=O)n2)cc1OC 112% and 109%
C=CCNc1ncnc2ccc(Br)cc12 101%
C/C(=N\NC(=O)c1ccccc1)c1ccccc1F 104%
O=C(N/N=C/c1ccccc1)c1cccc2ccccc12 97.7%
O=C(Nc1nc(-c2ccccn2)cs1)c1ccccc1-n1cnnn1 103%
O=C(N/N=C/c1ccccc1O)c1cccc2ccccc12 92.8%
C=CCNc1ncnc2ccccc12 103%
N#Cc1c(N)nc(N)nc1Nc1ccc(Br)cc1 99.3%
CCCOCc1ccc(O)c2ncccc12 104%
Cc1ccc(C(=O)Nc2nc(-c3ccccn3)cs2)o1 99.3%
Cn1c(=O)c2c(n3cnnc13)-c1ccccc1CC21CCCC1 106%
O=C(Nc1ccccc1Cl)ON=C1c2ccccc2-c2ccccc21 116%
CS(=O)(=O)Oc1ccc(Br)c2cccnc12 103%
NC(=O)COc1cccc2cccnc12 104%
Nc1[nH]c(=O)nc(Nc2ccccc2)c1N=O 92.8%
COc1ccccc1Nc1nc(NCCO)nc(N)c1[N+](=O)[O-] 111%
COCCCNc1nc(N)c([N+](=O)[O-])c(Nc2cc(OC)ccc2OC)n1 106%
CC1=NNC(=O)/C1=C\c1cn(-c2ccccc2)nc1-c1ccc(F)cc1 124%
CS(=O)(=O)c1nc(-c2ccc(F)cc2)cc(C(F)(F)F)n1 107%
COc1ccc(OC)c(N/C(C)=C/C(=O)c2ccccc2)c1 99.3%
COc1cccc2c(Cl)c(CCCl)c(C)nc12 111%
NC(=O)c1ccnc2c(O)cccc12 101%
CNc1cccc2c1C(=O)c1ccccc1C2=O 104%
Nc1cc(C(=O)O)c(N)c2c1C(=O)c1ccccc1C2=O 94.5%
Cc1ccc2c(Cl)cc(Cl)c(OCC(=O)O)c2n1 109%
Cc1nc(Nc2ccc(Cl)cc2)c(C#N)c(=O)[nH]1 107%
CC(=O)C(Cl)C(=O)Nc1ccccc1 (centres undefined) 121%
COc1ccccc1-c1cc(C(F)(F)F)nc(S(=O)(=O)CCCC(=O)O)n1 111%
COCCNc1nc(N)c([N+](=O)[O-])c(Nc2ccc(F)cc2)n1 101%
Cc1nc2c(O)cccc2cc1CO 101%
O=C(Nc1cccc2ccccc12)ON=C1CCCCC1 106%
FC(F)Oc1cccc2cccnc12 97.7%
